# Where “and” joins values, the source holds several entries; their conditions need not be identical. Equal entries are not always repeated. Inconclusive results are not listed. Entries that show only a call come without a potency. Calls of active or inactive are those of the source. Unless noted, calls follow the shape of the dose curve; as a rule, active = well fitted curve in the direction sought with a large enough effect; inconclusive = small, poorly fitted or top-dose-only effect, or another doubt; inactive = no such curve, though single readings can be large; an effect the other way counts as inactive or inconclusive.
# Tests used:
# [1] = target: T1, Hexokinase-4 (Homo sapiens) + Glucokinase regulatory protein (Homo sapiens) (UniProt P35557+Q14397); experiment: qHTS assay for inhibitors of recombinant human GCK-GKRP interaction: Diaphorase-coupled assay (AID 743205)
# T1 sequence (P35557 whole entry, looked up): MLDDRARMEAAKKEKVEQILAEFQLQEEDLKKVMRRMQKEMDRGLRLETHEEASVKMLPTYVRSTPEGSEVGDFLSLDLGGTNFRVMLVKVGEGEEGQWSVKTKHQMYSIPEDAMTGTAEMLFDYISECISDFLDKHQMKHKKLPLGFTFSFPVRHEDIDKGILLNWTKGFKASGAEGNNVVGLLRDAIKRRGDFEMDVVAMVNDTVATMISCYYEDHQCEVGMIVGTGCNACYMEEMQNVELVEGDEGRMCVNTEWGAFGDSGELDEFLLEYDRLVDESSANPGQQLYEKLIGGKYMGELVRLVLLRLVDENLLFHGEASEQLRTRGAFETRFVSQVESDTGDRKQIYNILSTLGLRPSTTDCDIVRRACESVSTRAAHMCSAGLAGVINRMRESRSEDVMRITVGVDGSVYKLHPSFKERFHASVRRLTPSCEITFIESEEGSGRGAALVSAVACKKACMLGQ
# T1 sequence (Q14397 whole entry, looked up): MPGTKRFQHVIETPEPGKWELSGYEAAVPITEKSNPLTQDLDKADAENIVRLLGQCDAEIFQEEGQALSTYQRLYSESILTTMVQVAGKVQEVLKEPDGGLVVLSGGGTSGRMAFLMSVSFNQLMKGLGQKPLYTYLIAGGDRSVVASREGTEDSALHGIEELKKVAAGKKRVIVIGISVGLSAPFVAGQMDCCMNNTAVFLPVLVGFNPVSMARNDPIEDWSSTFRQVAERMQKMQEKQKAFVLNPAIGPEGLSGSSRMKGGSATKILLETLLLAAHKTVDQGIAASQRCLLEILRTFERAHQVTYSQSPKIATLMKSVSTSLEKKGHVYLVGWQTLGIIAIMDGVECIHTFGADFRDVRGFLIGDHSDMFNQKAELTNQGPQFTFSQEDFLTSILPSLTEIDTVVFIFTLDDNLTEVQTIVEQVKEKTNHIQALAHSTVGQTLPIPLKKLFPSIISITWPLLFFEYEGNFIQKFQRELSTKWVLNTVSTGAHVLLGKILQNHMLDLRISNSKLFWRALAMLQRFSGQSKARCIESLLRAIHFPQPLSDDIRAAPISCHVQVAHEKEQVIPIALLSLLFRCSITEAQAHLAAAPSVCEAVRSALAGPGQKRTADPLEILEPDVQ
# In short: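 Inhibitors of the GCK–GKRP complex relieve GKRP suppression of GCK, detected through a G6PDH–diaphorase cascade reducing resazurin. Human GST-GCK and FLAG-GKRP are used at 10 nM with 5 mM glucose and 0.4 mM ATP.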
# [2] = target: T1, Hexokinase-4 (Homo sapiens) + Glucokinase regulatory protein (Homo sapiens); experiment: qHTS assay for inhibitors of recombinant human GCK-GKRP interaction: ADP-Glo assay (AID 743206)
# In short: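 Pin-transferred compounds meet a 15 nM GST-GCK/15 nM FLAG-GKRP/2 uM S6P mix (dispense concentrations). ATP is then added to 0.4 mM final with 5 mM glucose, and the reaction runs 60 min at room temperature. ADP is quantified luminescently.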
# [3] = target: T1, Hexokinase-4 (Homo sapiens) + Glucokinase regulatory protein (Homo sapiens); experiment: qHTS assay for inhibitors of recombinant human GCK-GKRP interaction: HTRF assay (AID 743207)
# In short: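 Steps: dispense GCK–GKRP complex (5 nM each, GST- and FLAG-tagged) with 2 uM S6P; pin in compounds; add XL665/Eu-cryptate-labelled antibodies; incubate 60 min at room temperature; read time-resolved FRET at 665 and 615 nm.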
# [4] = qHTS Assay for Identifying Gametocytocidal Compounds (AID 743244); also: potency is read from the fitted curve at half-maximal effect;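 as to max response: actives lower the fluorescent signal which means gametocytes are killed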; settings: P. falciparum 3D7 stage III-V gametocytes, alamarBlue, 72 h; max response: stronger effect = lower value
# In short: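 Stage III-V P. falciparum 3D7 gametocytes, 20,000 per well, were exposed to compounds for 72 h at 37C, 5% CO2. AlamarBlue was then added for 24 h and viability was read as fluorescence at Ex 525/Em 598 nm.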
# [5] = qHTS profiling of the MIPE4 collection as inhibitors of Plasmodium falciparum (3D7) proliferation (AID 743344; call rule not given here); settings: P. falciparum 3D7 in erythrocytes, SYBR Green DNA fluorescence, 72 h; at 28.5 µM (top of the series) unless noted
# In short: (§1)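 Parasite DNA was quantified by SYBR Green I fluorescence (ex 485, em 535 nm) after overnight lysis in saponin/Triton buffer at room temperature. Cultures at 0.3% parasitemia and 2.5% hematocrit were first exposed to compound for 72 h at 37 C; signals were normalised to artemisinin (0.29 uM) and vehicle wells.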
# [6] = qHTS profiling of the MIPE4 collection as inhibitors of Plasmodium falciparum (DD2) proliferation (AID 743345; call rule not given here); settings: P. falciparum Dd2 in erythrocytes, SYBR Green DNA, 72 h; at 28.5 µM (top of the series) unless noted
# In short: as §1
# [7] = qHTS assay for cell viability of HEK293 cells (AID 743288); settings: ATP luminescence (CellTiter-Glo), 18 h; max response: stronger effect = lower value; also: nearly all actives have a fitted effect of over 50% in size
# In short: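 Quantitative high-throughput screen: compounds were pinned onto parental HEK293 cells (2,000 per well) after a minimum 5 h settling at 37 C, incubated 18 h at 37 C, and intracellular ATP measured by luciferase luminescence.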
# [8] = qHTS assay for cell viability of the p53RE-bla HCT-116 cell line (AID 743292); also: nearly all actives have a fitted effect of over 55% in size
# In short: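 Intracellular ATP of p53RE-bla HCT-116 cells measured by luciferase luminescence following 16 h compound incubation at 37 C; DMSO-only wells served as vehicle controls.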
Structure (SMILES),outcome [1],outcome [2],outcome [3],max response [4],"parasite growth, % of DMSO control [5] [%]","parasite growth remaining, % of DMSO control (lower = more inhibition) [6] [%]",max response [7],Potency [8],Potency [4]
O=C1c2c(O)cc(O)cc2OC(c2ccc(O)c(O)c2)C1O (stereo unspecified),inactive,inactive,inactive,-8.7% (inactive),75.5,93.8,,,
COc1ccccc1N1CCN(CCN(C(=O)C2CCCCC2)c2ccccn2)CC1,inactive,inactive,inactive,6.13% (inactive),57.8,78.2,,,
Nc1nc(N)c(N=O)c(OCC2CCCCC2)n1,inactive,inactive,inactive,15% (inactive),28,79.9,,,
CC1(C)NC(=O)N(c2ccc([N+](=O)[O-])c(C(F)(F)F)c2)C1=O,inactive,inactive,inactive,12.7% (inactive) and -11.2% (inactive),83.6,106,-18.9% (inactive),inactive,
O=c1c(O)c(-c2cc(O)c(O)c(O)c2)oc2cc(O)cc(O)c12,inactive,inactive,inactive,4.63% (inactive),93.5,85.3,,,
Oc1ccc2ccccc2c1SSc1c(O)ccc2ccccc12,inactive,inactive,inactive,,6.56,53.4,,,3.55 µM (active)
OC(CN1CCN(c2cccc(Cl)c2)CC1)C(c1ccccc1)c1ccccc1 (stereo unspecified),inactive,inactive,inactive,26.8% (inactive),42.2,90.9,,,
O=Nc1c(-c2c(O)[nH]c3cc(Br)ccc23)[nH]c2ccccc12,inactive,inactive,inactive,,2.9,6.11,,,
NCCCCNCCCN,inactive,inactive,inactive,11.2% (inactive),161,95.4,,,
CN(C)CCCC1(c2ccc(F)cc2)OCc2cc(C#N)ccc21 (stereo unspecified),inactive,inactive,inactive,7.27% (inactive),95.4,63.7,,,
